Reference: PubChem BioAssay AID1159580 (chemical genetic matrix, 2015)
Screen size: about 5,500 compounds; about 2,000 (36%) were called active. About 18% were inconclusive and are not listed. Rule as the data show it: active = normalized growth mostly below about 0.91 (no sharp cut-off); inconclusive = no clear call, values can overlap the other calls; inactive = mostly above about 0.92. The list shows a part of the results.

Experiment: chemical genetic growth profiling, strain panel (AID 1159580);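 also: tested at 20 µM; growth read once vehicle control cultures reached saturation at 30 °C; 1 = growth at the plate median or of vehicle wells; lower values mean less growth of the strain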
Conditions: S. cerevisiae deletion strains, growth OD

Measured: normalized growth

CC1=NS(=O)(=O)c2cc(Cl)ccc2N1
inactive: locus YAL021C, strain ccr4, hits give low values 0.919 | locus YAL026C, strain drs2, hits give low values 0.972 | locus YAL030W, strain snc1, hits give low values 0.987 | locus YAL040C, strain CLN3, hits give low values 1 | locus YBL061C, strain skt5, hits give low values 0.984 | locus YBR009C, strain hhf1, hits give low values 0.984 | locus YBR023C, strain chs3, hits give low values 0.971 | locus YBR171W, strain sec66, hits give low values 0.972 | locus YBR231C, strain swc5, hits give low values 0.995 | locus YBR279W, strain paf1, hits give low values 0.952 | locus YCL011C, strain gbp2, hits give low values 0.985 | locus YCL016C, strain dcc1, hits give low values 0.976 | locus YCL061C, strain MRC1 (second series), hits give low values 0.995 | locus YCL069W, strain vba3, hits give low values 0.967 | locus YCR088W, strain abp1, hits give low values 0.971 | locus YDL005C, strain med2, hits give low values 0.972 | locus YDL040C, strain nat1, hits give low values 0.958 | locus YDR001C, strain nth1, hits give low values 0.967 | locus YDR069C, strain doa4, hits give low values 0.937 | locus YDR137W, strain rgp1, hits give low values 0.957 | locus YDR150W, strain NUM1, hits give low values 1.01 | locus YDR159W, strain sac3, hits give low values 0.936 | locus YDR195W, strain ref2 0.899 | locus YDR297W, strain sur2, hits give low values 0.974 | locus YDR334W, strain swr1, hits give low values 0.936 | locus YDR335W, strain msn5, hits give low values 0.971 | locus YDR363W, strain ESC2, hits give low values 0.973 | locus YDR392W, strain spt3, hits give low values 0.971 | locus YEL003W, strain gim4, hits give low values 0.984 | locus YEL037C, strain rad23, hits give low values 0.944 | locus YEL061C, strain CIN8 (second series), hits give low values 0.972 | locus YER002W, strain NOP16, hits give low values 0.999 | locus YER015W, strain faa2, hits give low values 0.971 | locus YER016W, strain bim1, hits give low values 0.963 | locus YER111C, strain swi4, hits give low values 0.99 | locus YER155C, strain BEM2 (second series), hits give low values 0.994 | locus YFR010W, strain ubp6, hits give low values 0.946 | locus YGL167C, strain pmr1, hits give low values 0.95 | locus YGL173C, strain kem1, hits give low values 0.995 | locus YGL227W, strain vid30, hits give low values 0.967 | locus YGL240W, strain doc1, hits give low values 0.953 | locus YGL253W, strain hxk2, hits give low values 0.951 | locus YGR078C, strain PAC10, hits give low values 1.01 | locus YHR013C, strain ard1, hits give low values 0.925 | locus YHR027C, strain rpn1, hits give low values 0.977 | locus YHR030C, strain SLT2, hits give low values 0.96 | locus YHR079C, strain IRE1, hits give low values 0.969 | locus YHR142W, strain chs7, hits give low values 0.948 | locus YJL092W, strain hpr5, hits give low values 0.986 | locus YJL095W, strain BCK1 (second series), hits give low values 0.961 | locus YJL095W, strain BCK1, hits give low values 0.974 | locus YJL115W, strain asf1, hits give low values 0.948 | locus YJL129C, strain trk1, hits give low values 0.975 | locus YJL154C, strain vps35, hits give low values 0.989 | locus YJL164C, strain tpk1, hits give low values 0.977 | locus YJL166W, strain qcr8, hits give low values 0.963 | locus YJL187C, strain SWE1, hits give low values 0.979 | locus YJR066W, strain TOR1, hits give low values 0.948 | locus YJR075W, strain HOC1, hits give low values 0.991 | locus YKL160W, strain elf1, hits give low values 0.981 | locus YKR026C, strain gcn3, hits give low values 0.958 | locus YKR091W, strain srl3, hits give low values 0.969 | locus YLL001W, strain dnm1, hits give low values 0.969 | locus YLL026W, hits give low values 0.985 | locus YLL041C, strain sdh2, hits give low values 0.981 | locus YLR027C, strain aat2, hits give low values 0.975 | locus YLR113W, strain HOG1, hits give low values 0.951 | locus YLR221C, strain rsa3, hits give low values 0.986 | locus YLR258W, strain gsy2, hits give low values 0.971 | locus YLR262C, strain YPT6 (second series), hits give low values 0.961 | locus YLR320W, strain mms22, hits give low values 0.971 | locus YLR342W, strain FKS1, hits give low values 0.992 | locus YLR357W, strain rsc2, hits give low values 0.944 | locus YLR370C, strain arc18, hits give low values 0.963 | locus YLR384C, strain iki3, hits give low values 0.984 | locus YML120C, strain ndi1, hits give low values 0.98 | locus YMR058W, strain fet3, hits give low values 0.97 | locus YMR125W, strain sto1, hits give low values 0.955 | locus YMR129W, hits give low values 0.955 | locus YMR205C, strain PFK2, hits give low values 0.966 | locus YMR231W, strain pep5, hits give low values 0.963 | locus YMR307W, strain GAS1, hits give low values 0.993 | locus YNL071W, strain lat1, hits give low values 0.949 | locus YNL175C, strain NOP13, hits give low values 1 | locus YNL183C, strain NPR1, hits give low values 0.906 | locus YNL197C, strain WHI3, hits give low values 0.996 | locus YNL209W, strain ssb2, hits give low values 0.979 | locus YNL224C, strain SQS1, hits give low values 1 | locus YNL248C, strain rpa49, hits give low values 0.998 | locus YNL322C, strain KRE1 (second series), hits give low values 0.966 | locus YNL322C, strain KRE1, hits give low values 0.953 | locus YNR049C, strain mso1, hits give low values 0.974 | locus YOR001W, strain rrp6, hits give low values 0.958 | locus YOR070C, strain gyp1, hits give low values 0.99 | locus YOR080W, strain dia2, hits give low values 0.942 | locus YOR083W, strain WHI5 (second series), hits give low values 1.02 | locus YOR083W, strain WHI5, hits give low values 0.958 | locus YOR106W, strain vam3, hits give low values 0.983 | locus YOR231W, strain MKK1, hits give low values 0.978 | locus YOR265W, strain rbl2, hits give low values 0.975 | locus YOR270C, strain vph1, hits give low values 0.888 | locus YOR290C, strain snf2, hits give low values 0.965 | locus YPL051W, strain arl3, hits give low values 0.994 | locus YPL055C, strain LGE1, hits give low values 0.987 | locus YPL078C, strain atp4, hits give low values 0.985 | locus YPL106C, strain sse1, hits give low values 0.92 | locus YPL240C, strain hsp82, hits give low values 0.967 | locus YPL241C, strain CIN2, hits give low values 0.992 | locus YPL256C, strain CLN2, hits give low values 0.97
